# Compound activity as filed in PubChem BioAssay.
# Cardio protect – cardioprotection against H2O2-induced cell death, primary screen, uHTS, H9c2 cells, ATPLite luminescence; H9c2 cardiomyocytes, H2O2 injury protection, 2 h; protection from H2O2 cell death, % at 20 µM; 360,000 compounds, 0.63% hits; AID 588492, 2011;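 active means compounds giving at least 50% protection of heart cells from peroxide-induced death in the single-dose screen, raw or plate-pattern-corrected value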
# CRFR2-BP antag – antagonists of CRF-BP/CRF-R2 complex, primary screen, cell-based, HEK293, calcium dye fluorescence, uHTS; CRF-induced calcium fluorescence; inhibition, % at 11.8 µM; 350,000 compounds, 0.59% hits; AID 588475, 2011;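 active means inhibition of the ligand-induced calcium signal above about 50% at the single tested concentration, limit read from the data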
# H9c2 TAG inh – inhibitors of triacylglycerol accumulation, primary screen, cell-based, uHTS, fluorescence, H9c2 | H9c2 cells, Nile Red lipid (TAG) fluorescence; cells loaded with 200 µM oleic acid | inhibition, % at 12.5 µM | 230,000 compounds, 0.66% hits | AID 651582, 2012;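 active means pattern-corrected inhibition of lipid staining of at least 50% with the nuclear-stain viability signal not falling by more than 50%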
# iPSC survival up – enhancers of single-cell hiPSC survival, primary screen, ATPlite luminescence | 100% = ROCK inhibitor wells, 0% = DMSO | survival enhancement, % at 20 µM | 360,000 compounds, 0.044% hits | AID 602274, 2012; in the data active means survival enhancement above about 18%;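 further: cells exposed to compounds for 16 hours before the ATP read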
# CRFBP-R2 agonist – agonists of CRF-BP/CRF-R2 complex, primary screen, cell-based, HEK293, calcium dye fluorescence, uHTS | CRF-binding protein / CRF receptor 2 complex (human) | calcium dye fluorescence (FLIPR); percent of saturating CRF peptide response | activation, % at 13.2 µM | 350,000 compounds, 0.46% hits;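 active means activation of at least 50%, plus an integration ratio under a set limit after plate pattern correction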
# SKN-1 block – suppressors of acrylamide-induced Pgst-4::GFP reporter in worms, primary screen, SKN-1 inhibitor project, whole organism, uHTS, GFP/RFP fluorescence ratio, strain VP596; C. elegans VP596 Pgst-4::GFP/RFP ratio, 24 h; inhibition, % at 21.8 µM; 360,000 compounds, 0.49% hits;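 active means interference check ratio from 0.5 to 1.5 plus GFP to RFP signal ratio inhibition reaching or exceeding a fixed threshold, cut at about 30% in these data, passing the limit was not always enough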
# H9c2 TAG conf – triacylglycerol accumulation inhibitors, retest, confirmation, cell-based, single concentration, Nile Red fluorescence, H9c2; inhibition, % at 12.5 µM; 990 compounds, 71% hits; shares compounds with H9c2 TAG inh; AID 651629, 2012; H9c2 lipid accumulation; cells loaded with 200 µM oleic acid;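 active means mean inhibition across replicates of 40% or more; inactive means mean inhibition below 40%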
# Hits are given with their value; n = inactive; x = not tested or not shown. This is a sample that favours compounds with a hit; in the whole collection about 2.5% have one here.
SMILES,Cardio protect,CRFR2-BP antag,H9c2 TAG inh,iPSC survival up,CRFBP-R2 agonist,SKN-1 block,H9c2 TAG conf
COc1cc(C#Cc2c(-c3cncn3C)n(C)c3ccc(-c4ccc5[nH]ccc5c4)cc23)cc(OC)c1,n,n,92.6,n,n,n,92.0
COc1cc(C#Cc2c(-c3cncn3C)n(C)c3ccc(-c4cc(OC)c(OC)c(OC)c4)cc23)cc(OC)c1,n,n,60.7,n,n,n,76.5
COc1ccc(-c2cnc3c(NC=O)cc(-c4cccc(NS(C)(=O)=O)c4)cn23)cc1OC,105,x,65,n,x,n,58
O=c1c(O)c(-c2ccccc2)oc2ccccc12,n,n,x,n,n,n,x
S=C(Nc1ccc(Cl)cc1)c1nc2ccccc2s1,n,n,n,n,n,n,x
Cc1cc2c3c(c1C)C1(C(=O)N3C(C)(C)CC2C)C(C#N)=C(N)Oc2cc(O)ccc21 (stereo not drawn),n,n,x,n,n,n,x
O=C(NN=Cc1c(O)ccc2ccccc12)c1ccc2c(c1)OCO2,n,n,n,n,n,n,x
CC1CC(C)(C)N(C(=O)CN2CCN(C)CC2)c2ccccc21 (stereo not drawn),n,n,x,n,n,n,x
CCOC(=O)c1c(C)[nH]c(C(=O)OCC(=O)NCCc2ccc(OCC)c(OCC)c2)c1C,n,n,56.7,n,n,n,63.1
O=[N+]([O-])c1ccccc1C(O)Cc1ccccn1 (stereo not drawn),n,n,n,n,n,n,x
Cc1cc(-n2c(C)cc(C(=O)CSc3nc4ccccc4c(=O)n3Cc3ccco3)c2C)no1,n,n,55,n,68,n,n
Cc1ccn2cc(-c3ccc(Br)cc3)nc2c1,n,n,n,n,n,n,x
C[C@@H]1CN([C@@H](C)CO)C(=O)c2cc(N(C)C)ccc2O[C@@H]1CN(C)Cc1ccncc1,n,n,61,n,n,n,n
CN(Cc1ccc(Cl)cc1)C(=O)CCl,n,n,51.6,n,n,n,59.5
COc1ccc(Cl)cc1-c1cc(C(=O)NCC2CCCCC2)[nH]n1,n,x,53,n,x,n,n
CCC(C(=O)NC1CCCC1)n1c(-c2cc3ccccc3[nH]2)nc2ccccc21 (stereo not drawn),x,x,x,x,x,n,x
NCCCC[C@@H](C(=O)N1CCNCC1)n1cc([C@@H](N)CC(N)=O)nn1,n,n,n,n,n,n,x
COCCN1C(=O)c2ccccc2C(C(=O)Nc2ccc3c(c2)OCCO3)C1c1ccc(F)cc1 (stereo not drawn),n,n,57.2,n,n,n,n
COc1cc(-c2cc(NC=O)c3ncc(-c4cccc(C(=O)N(C)C)c4)n3c2)cc(OC)c1OC,n,x,58,n,x,n,72
Clc1ccc(-c2nnc(SCc3nc4ccccc4[nH]3)o2)c(Cl)c1,n,n,n,n,n,n,x
CCC(=O)NC(c1cccs1)c1cc([N+](=O)[O-])c2cccnc2c1OC (stereo not drawn),n,x,n,n,x,n,x
CCCC[C@H](CN[C@@H](CNC)[C@H](C)CC)NCCC12CCC(CC1)C2,n,n,50.8,n,n,n,70.3
O=C(NCc1ccc(F)cc1)c1cccc(S(=O)(=O)N2CCCC2)c1,n,n,x,n,n,n,x
Cc1noc(C)c1COC(=O)Cc1ccc(Cl)cc1,n,n,n,n,n,n,x
Clc1ccc(Cl)c(-c2nc(-c3ccncc3)no2)c1,n,n,n,n,n,n,x
C=CCC[C@H](Cc1ccc(F)cc1)C(=O)OC[C@H](C)NC(=O)[C@@H](CC=C)CC(=O)N[C@H](CO)Cc1ccccc1,n,n,54.6,n,n,n,43.6
